We go through 37 compounds from PubChem BioAssay (NCATS).

A number with no mark means an inactive call. Inconclusive results are not listed. Activity calls are given as the source filed them. Calls follow the shape of the dose curve; as a rule, active = well fitted curve in the direction sought with a large enough effect; inconclusive = small, poorly fitted or top-dose-only effect, or another doubt; inactive = no such curve, though single readings can be large; an effect the other way counts as inactive or inconclusive. Where a SMILES comes first, the peptide text is derived from it. [ ]: non-standard residue; d: D form. ξ: configuration not given here. ξPhe(βξ-Me) = CC(c1ccccc1)C(N)C(=O)O; GABA = NCCCC(=O)O

Test [1] addresses Glutathione peroxidase 1 (Homo sapiens) (UniProt P07203). In words: Primary qHTS Assay for Inhibitors of Recombinant Selenoprotein Glutathione Peroxidase 1 (GPX1) (AID 1845191). Also: nearly all actives have a fitted effect of over 65% in size. As to activity, negative = inhibition: % is scaled to controls: 0 for no effect and ±100 for the full control effect. In a few lines:
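10 nM GPX1 + cpd, 30 min RT; start w/ 1 mM GSH, 0.5 mM cumene hydroperoxide, 0.5 mM NADPH, 100 nM GR, 0.01% BSA; buffer 50 mM Tris-HCl pH 7.5, 2 mM EDTA, 150 mM NaCl; Fl 340/450, 0 & 15 min.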
(In general: In qHTS, concentration-response curves come from the screen itself.)

Test [2] deals with Phospholipid hydroperoxide glutathione peroxidase GPX4 (Homo sapiens) (UniProt P36969). Put plainly: Primary qHTS Assay for Inhibitors of Recombinant Selenoprotein Glutathione Peroxidase 4 (GPX4) (AID 1845192). Also: nearly all actives have a fitted effect of over 65% in size. As to activity change, negative = inhibition: series mostly up to about 50 µM; % is scaled to controls: 0 for no effect and ±100 for the full control effect. An outline of the steps: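 NADPH consumption, followed by fluorescence at 340/450 nm between 0 and 15 min, reports GPX4 activity via coupled glutathione reductase (100 nM). Enzyme 200 nM was pre-exposed to compound 30 min; 0.5 mM cumene hydroperoxide and 1 mM GSH served as substrates.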

Test [3] has as its target Luciferin 4-monooxygenase (Photinus pyralis) (UniProt P08659). In words: Primary firefly luciferase (FLuc) qHTS assay for identification of artifact compounds. (AID 1845220). Also: nearly all actives have a fitted effect of over 60% in size.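 As to activity change, negative = inhibition: series mostly up to about 54 µM; plate controls were DMSO vehicle for no effect and no enzyme for full effect.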 An outline of the steps:
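Cell-free, 1536-well qHTS. Buffer pH 7.6 with 0.01% Tween-20 and 0.05% BSA; 10 uM D-luciferin, 10 uM ATP; 10 nM P. pyralis luciferase; luminescence after 5 min.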

A short description of test [4]: Primary fluorescence-based thiol-reactive (MSTI) qHTS assay for identification of artifact compounds. (AID 1845221). Also: nearly all actives have a fitted effect of over 65% in size. Also: potency is read from the fitted curve at half-maximal effect.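 As to activity change, negative = thiol reactive: series mostly up to about 54 µM; thiol-reactive compounds lower the probe fluorescence signal.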 In a few lines: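 Thiol-reactive compounds detected by quenching of 4 uM MSTI fluorescence (525/598 nm) after 1 h room-temperature dark incubation in PBS pH 7.4, 2% DMSO. qHTS titration; percent inhibition Hill-fitted against Acetyl-MSTI/MSTI controls.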

In test [5] the test system is Nanoluciferase (engineered Oplophorus gracilirostris luciferase). Put plainly: Primary Nanoluciferase (NLuc) qHTS assay for identification of artifact compounds. (AID 1845222).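 Also: series mostly up to about 54 µM; 0% = DMSO and -100% = no enzyme.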 In a few lines: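 Compounds are pinned into diluted (1:55) conditioned medium of NLuc-expressing S16 cells and held 15 min at room temperature protected from light. Nano-Glo substrate follows, and luminescence is read 5 min later.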

A short description of test [6]: Primary redox qHTS assay for identification of artifact compounds. (AID 1845223). Also: potency is read from the fitted curve at half-maximal effect.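 As to redox activity (% of DA3003): 0% = DMSO and 100% = reference compound.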 In a few lines: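 Amplex Red (25 uM) and HRP (250 mU/mL) in HBSS, with compounds for 15 min, then 250 uM DTT for 30 min, room temperature, dark. Fluorescence 525/598 nm read; normalized to DMSO and 10 uM DA3003; Hill fit.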

Phospholipid hydroperoxide glutathione peroxidase GPX4 (Homo sapiens), sequence (P36969 whole entry, looked up): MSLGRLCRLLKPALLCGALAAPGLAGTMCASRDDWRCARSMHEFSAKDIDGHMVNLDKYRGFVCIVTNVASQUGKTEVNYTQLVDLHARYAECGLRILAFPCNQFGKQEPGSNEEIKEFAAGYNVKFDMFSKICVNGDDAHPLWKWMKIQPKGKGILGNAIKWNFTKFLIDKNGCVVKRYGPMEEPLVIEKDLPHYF
Glutathione peroxidase 1 (Homo sapiens), sequence (P07203 whole entry, looked up): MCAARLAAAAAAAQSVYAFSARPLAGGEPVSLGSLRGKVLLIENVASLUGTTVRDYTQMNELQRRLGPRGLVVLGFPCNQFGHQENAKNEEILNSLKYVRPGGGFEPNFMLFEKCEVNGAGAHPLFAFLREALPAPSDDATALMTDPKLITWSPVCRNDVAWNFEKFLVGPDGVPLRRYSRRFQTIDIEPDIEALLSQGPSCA

For the compound `CN[C@@H]1[C@@H](O)[C@@H](O[C@@H]2[C@@H](O)[C@H](O[C@H]3O[C@H](CN)[C@@H](O)[C@H](O)[C@H]3O)[C@@H](N)C[C@H]2NC(=O)[C@@H](O)CN)OC[C@]1(C)O`, the Potency entry in test [1], in test [2], in test [3], in test [4], in test [5] and in test [6] was “inactive” throughout.
On to `CCOc1cc2ncc(C#N)c(Nc3ccc(OCc4ccccn4)c(Cl)c3)c2cc1NC(=O)/C=C/CN(C)C`, for which the Potency result in test [1], in test [2], in test [3], in test [4] and in test [6] was “inactive” each time.
Take `CCCC1=CC2=C(CO1)C(=O)C(C)(OC(=O)c1c(C)cc(OC)cc1O)C(O)C2` (configuration not stated): the Potency result in test [1], in test [2], in test [3], in test [4] and in test [6] was “inactive” in each case.
Consider `CCCOc1ccn2c(C(C)=O)cc(-c3ccccc3S(C)(=O)=O)c2c1`, for which the Potency entry in test [1], in test [2], in test [3], in test [4], in test [5] and in test [6] was “inactive” throughout.
On to `COc1ccc([C@@H]2N[C@H](C(=O)O)Cc3c2[nH]c2ccccc32)cc1CN1CCN(c2ccccc2F)CC1`, for which the Potency result in test [1], in test [2], in test [3], in test [4], in test [5] and in test [6] was “inactive” in each case.
Consider `CC1(C)CC[C@]2(C(=O)O)CC[C@]3(C)C(=CCC4[C@@]5(C)C[C@H](O)[C@H](O[C@@H]6OC[C@H](O)[C@H](O)[C@H]6O)[C@@](C)(CO)C5CC[C@]43C)[C@@H]2C1` (some centres not stated), for which the Potency result in test [1], in test [2], in test [3], in test [4], in test [5] and in test [6] was “inactive” in each case.
Consider `Cc1cc(Nc2ncc(Cl)c(Nc3ccccc3S(=O)(=O)C(C)C)n2)c(OC(C)C)cc1C1CCNCC1`, for which the Potency result in test [1], in test [2], in test [3], in test [4], in test [5] and in test [6] was “inactive” each time.
Turning to `CC1(C)CC2C(O)C3=C(CC(C)(O)C2C1)C(=O)OC3O` (configuration not stated), the Potency result in test [1], in test [2], in test [3], in test [4], in test [5] and in test [6] was “inactive” each time.
As to `Cc1onc(-c2ccccc2)c1C(=O)N[C@@H]1C(=O)N2[C@@H]1SC(C)(C)[C@@H]2C(=O)O`, the Potency entry in test [1], in test [2], in test [3], in test [4], in test [5] and in test [6] was “inactive” each time.
On to `N#CCc1ccc(O)cc1O[C@@H]1O[C@H](CO)[C@@H](O)[C@H](O)[C@H]1O`, for which the Potency entry in test [1], in test [2], in test [3], in test [5] and in test [6] was “inactive” each time. Besides, in test [4], the Potency was 13.1 µM (active).
Regarding `Cc1nn(C)c2c1C(c1ccc(C(F)(F)F)cc1)C(C#N)=C(N)O2` (configuration not stated), the Potency entry in test [1], in test [2] and in test [3] was “inactive” each time. Besides, the Potency in test [4] was 6.7 µM (active); in test [6] it was 4.23 µM (active).
For `CC1(CO)CC2C(O)C(=O)C3(CO)CC3(C)C2C1` (configuration not stated), the Potency entry in test [1], in test [2], in test [3], in test [4], in test [5] and in test [6] was “inactive” each time.
As to `CC[C@H](/C=C/[C@@H](C)[C@H]1CC[C@H]2[C@@H]3CC=C4C[C@@H](O)CC[C@]4(C)[C@H]3CC[C@]12C)C(C)C`, in test [1], the activity, negative = inhibition was -3.99% [at 4.49 µM]. The activity change, negative = inhibition is 1.85% [at 4.52 µM] in test [2] and 2.1% [at 6.45 µM] in test [3]. The activity change, negative = thiol reactive in test [4] was -7.95% [at 6.41 µM]. Besides, the redox activity (% of DA3003) in test [6] is -0.124% [at 6.41 µM].
With `Cc1nn(C)c(COc2ccc(N3CCN(S(=O)(=O)N(C)C)CC3)cc2)c1-c1cccc2c(CCCOc3cccc4ccccc34)c(C(=O)O)n(CCN3CCOCC3)c12`, the Potency result in test [1], in test [2], in test [3], in test [4], in test [5] and in test [6] was “inactive” throughout.
On to `Cc1c(N2C(=O)c3ccc(C(=O)O)cc3C2=O)c(=O)n(-c2ccccc2)n1C`, for which the Potency result in test [1], in test [2], in test [3], in test [4] and in test [6] was “inactive” throughout.
In the case of `CC1OC(OC2C(CO)OC(OCC3OC(OC(=O)C45CCC(C)(C)CC4C4=CCC6C7(C)CCC(OC8OC(C(=O)O)C(O)C(OC9OC(CO)C(O)C(O)C9O)C8O)C(C)(C)C7CCC6(C)C4(C)CC5)C(O)C(O)C3O)C(O)C2O)C(O)C(O)C1O` (configuration not stated), the results for the activity, negative = inhibition in test [1] and in test [5] were -12.7% [at 9.52 µM] and 0% [at 11.6 µM], respectively. The activity change, negative = inhibition in test [2] is -11.9% [at 9.73 µM]; in test [3] it was -1.13% [at 11.6 µM]. In addition, the activity change, negative = thiol reactive in test [4] is 336% [at 11.5 µM]. Besides, the redox activity (% of DA3003) in test [6] is 7.33% [at 11.5 µM].
`CCOc1ccc(C(Nc2ccccn2)c2ccc3ccc(C)nc3c2O)cc1C` (configuration not stated): the Potency entry in test [1], in test [2], in test [3] and in test [5] was “inactive” in each case.
In the case of `O=C(OCc1cccc(O)c1O[C@@H]1O[C@H](CO)[C@@H](O)[C@H](O)[C@H]1O)C1(O)C(=O)C2C=CC1C1C=CC(=O)C(O)(C(=O)OCc3cccc(O)c3O[C@@H]3O[C@H](CO)[C@@H](O)[C@H](O)[C@H]3O)C21` (some centres not stated), the Potency result in test [1] and in test [2] was “inactive” in each case. Further, the outcome in test [3] was “inactive [at 11.6 µM]”. Also, the activity, negative = inhibition in test [5] was 1.93% [at 11.6 µM].
As to `CCCCS(=O)(=O)Nc1ncnc(OCCOc2ncc(Br)cn2)c1-c1ccc(Br)cc1`, the Potency entry in test [1], in test [2], in test [3], in test [4] and in test [6] was “inactive” each time.
In the case of `Cc1c(CN(C)C(=O)/C=C/c2cnc3c(c2)CCC(=O)N3)oc2ccccc12`, the Potency result in test [1], in test [2], in test [3], in test [4] and in test [6] was “inactive” each time.
Take `NCCOCCOCCNC(=O)Cc1ccc(Nc2nc(NCc3ccc(F)cc3)nc(NCC3CCCCC3)n2)cc1`: the Potency entry in test [1], in test [2], in test [3] and in test [5] was “inactive” each time.
As for `CN1C(=O)N[C@@H](Cc2c[nH]c3c(Cl)cccc23)C1=O`, the Potency entry in test [1], in test [2], in test [3], in test [4] and in test [6] was “inactive” throughout.
For the compound `CC(NC(=O)CC(=O)O)c1nc2ccccc2c(=O)[nH]1` (configuration not stated), the Potency entry in test [1], in test [2], in test [3], in test [5] and in test [6] was “inactive” each time.
In the case of `CN(C)C/C=C/C(=O)Nc1ccc(C(=O)Nc2cccc(Nc3ncc(Cl)c(-c4c[nH]c5ccccc45)n3)c2)cc1`, the Potency entry in test [1], in test [2], in test [3], in test [4] and in test [6] was “inactive” in each case.
On to `OC[C@H]1O[C@@H](n2cnc3c(NCc4ccc(O)cc4)ncnc32)[C@H](O)[C@@H]1O`, for which the Potency entry in test [1], in test [2], in test [3], in test [5] and in test [6] was “inactive” throughout.
For `OCCc1ccc(O[C@@H]2O[C@H](CO)[C@@H](O)[C@H](O)[C@H]2O)c(O)c1`, the Potency result in test [1], in test [2], in test [3] and in test [5] was “inactive” in each case.
For `C/C(=C/CO)CC[C@@H]1[C@@]2(C)CCC[C@](C)(C(=O)O)C2CC[C@@]1(C)O` (some centres not stated), the Potency result in test [1], in test [2], in test [3], in test [5] and in test [6] was “inactive” each time.
In the case of `COC1=Cc2c(nc3n(c2=O)C(C)C(=O)NC3(O)C(C)C)OC=C1` (configuration not stated), the Potency entry in test [1], in test [2], in test [3] and in test [5] was “inactive” each time.
Turning to `CC(C)CC1NC(=O)C(C(C)c2ccccc2)NC(=O)C(C(C)C)NC(=O)C(C)NC(=O)CCCNC(=O)C(Cc2c[nH]c3ccccc23)NC(=O)C(C)NC1=O` (stereo not drawn) (cyclo([GABA]AV[ξPhe(βξ-Me)]LAW); configuration not given here), the Potency entry in test [1], in test [2], in test [3] and in test [5] was “inactive” each time.
Turning to `OC[C@H]1O[C@@H](OC(CCCCc2ccc(O)cc2)CCc2ccc(O)cc2)[C@H](O[C@@H]2OC[C@](O)(CO)[C@H]2O)[C@@H](O)[C@@H]1O` (some centres not stated), the Potency entry in test [1], in test [2], in test [3], in test [4] and in test [6] was “inactive” throughout.
As for `CC1=CCC2C(C)(CO)CCCC2(CO)C1CO` (configuration not stated), the Potency result in test [1], in test [2], in test [3] and in test [6] was “inactive” in each case. The Potency in test [4] was 13.4 µM (active).
As to `Nc1ncnc2c1ncn2[C@H]1CCCO1`, the Potency entry in test [1], in test [2], in test [3], in test [4] and in test [6] was “inactive” each time.
Regarding `C=C1C(=O)OC2CC(C)=C(C(C)CCCO[C@@H]3O[C@H](CO)[C@@H](O)[C@H](O)[C@H]3O)C(O)C12` (some centres not stated), the Potency entry in test [1], in test [2], in test [3] and in test [5] was “inactive” throughout.
Consider `CC(C)CC(=O)n1cc(C(N)=O)c(=O)cc1C(O)c1ccccc1` (configuration not stated), for which the Potency result in test [1], in test [2], in test [3] and in test [5] was “inactive” in each case.
As to `COc1cc(C2Oc3c(O)cc(CCCO)cc3C2CO)ccc1O[C@H]1O[C@H](C)[C@@H](O)[C@H](O)[C@@H]1O` (some centres not stated), the Potency result in test [1], in test [2], in test [3], in test [5] and in test [6] was “inactive” each time.
Take `O=C1N(CC2CCCCN2)CCN1c1ccccc1` (configuration not stated): the Potency result in test [1], in test [2], in test [3], in test [5] and in test [6] was “inactive” each time.
Regarding `CC(C)c1cc2c(c(O)c1O[C@@H]1O[C@H](CO)[C@@H](O)[C@H](O)[C@H]1O)CC1(O)CCC(O)C(C)(C)C1CC2` (some centres not stated), the Potency entry in test [1], in test [2], in test [3] and in test [5] was “inactive” each time.
